# PubChem BioAssay AID651998 (The Scripps Research Institute Molecular Screening Center, 2013)
# Target: Acyl-protein thioesterase 1 (Homo sapiens) (UniProt O75608)
# Assay: LYPLA1 enzyme kinetics with inhibitors – biochemical, substrate-based fluorescence, Ki, Km, late-stage follow-up (AID 651998)
# Settings: recombinant LYPLA1, resorufin acetate hydrolysis fluorescence, without test compound, enzyme Km for substrate
# Acyl-protein thioesterase 1 (Homo sapiens), sequence (O75608 whole entry, looked up): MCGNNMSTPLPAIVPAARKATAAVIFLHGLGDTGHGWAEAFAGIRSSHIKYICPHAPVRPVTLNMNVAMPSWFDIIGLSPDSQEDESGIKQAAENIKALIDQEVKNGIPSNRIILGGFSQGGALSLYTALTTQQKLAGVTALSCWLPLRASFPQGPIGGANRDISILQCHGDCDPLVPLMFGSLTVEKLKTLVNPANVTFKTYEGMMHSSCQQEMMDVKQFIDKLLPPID
compound,measurement,value
O=C(CN1CCN(C(=O)c2ccco2)CC1)Nc1cc(C(F)(F)F)ccc1Cl,Km,28.3 µM
